Laboratory results: article PMC5540273 (PLoS ONE, 2017)

What was measured:
Details in all cases: concentration: 1 μM,replicates: in singlicate; n = 1
CDC2L2 = system: CDC2L2
CDC2L5 = system: T1, CDC2L5
T1 construct: gene CDK13

CDK11 = system: T2, CDK11
T2 construct: gene CDK19

CDK2 = system: CDK2
CDK3 = system: CDK3
CDK4-cyclinD1 = system: CDK4-cyclinD1
CDK4-cyclinD3 = system: CDK4-cyclinD3
CDK4 = system: CDK4
CDK5 = system: CDK5
CDK7 = system: CDK7
CDK8 = system: CDK8
CDK9 = system: CDK9
CDKL1 = system: CDKL1
CDKL2 = system: CDKL2
CDKL3 = system: CDKL3
CDKL5 = system: CDKL5
CHEK1 = system: CHEK1
CHEK2 = system: CHEK2
CIT = system: CIT
CLK1 = system: CLK1
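Further: KINOMEscan kinase panel screen.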

| Compound | %Inh (CDC2L2) [%] | %Inh (CDC2L5) [%] | %Inh (CDK11) [%] | %Inh (CDK2) [%] | %Inh (CDK3) [%] | %Inh (CDK4-cyclinD1) [%] | %Inh (CDK4-cyclinD3) [%] | %Inh (CDK4) [%] | %Inh (CDK5) [%] | %Inh (CDK7) [%] | %Inh (CDK8) [%] | %Inh (CDK9) [%] | %Inh (CDKL1) [%] | %Inh (CDKL2) [%] | %Inh (CDKL3) [%] | %Inh (CDKL5) [%] | %Inh (CHEK1) [%] | %Inh (CHEK2) [%] | %Inh (CIT) [%] | %Inh (CLK1) [%] |
| --- | --- | --- | --- | --- | --- | --- | --- | --- | --- | --- | --- | --- | --- | --- | --- | --- | --- | --- | --- | --- |
| C[C@@H]1CCN(C(=O)N2CCCC2)C[C@@H]1N(C)c1ncnc2[nH]ccc12 | 0 | 6 | 2 | 0 | 15 | 21 | 8 | 11 | 18 | 34 | 24 | 0 | 24 | 11 | 0 | 5 | 9 | 0 | 13 | 4 |
| Cc1ccc(Nc2ccnc(Nc3ccc4c(c3)CS(=O)(=O)C4)n2)cc1O.Cl [GW579362] | 46 | 0 | 0 | 89 | 77 | 88 | 73 | 43 | 95 | 23 | 38 | 37 | 36 | 41 | 0 | 0 | 0 | 14 | 69 | 81 |
| COc1cc(Nc2nccc(N3CCC(NC(=O)c4cccc(C#N)c4)C3)n2)cc(OC)c1OC (stereo not shown) [GSK1379751] | 36 | 0 | 12 | 0 | 0 | 5 | 0 | 27 | 0 | 0 | 6 | 0 | 0 | 41 | 0 | 0 | 0 | 0 | 8 | 4 |
| COC(=O)c1cccc(NC(=O)NC2CCN(c3ccnc(Nc4cc(OC)c(OC)c(OC)c4)n3)C2)c1 (stereo not shown) [GSK1379767] | 36 | 0 | 24 | 0 | 12 | 27 | 0 | 37 | 0 | 16 | 56 | 1 | 14 | 67 | 0 | 0 | 0 | 58 | 10 | 0 |
| Cc1cccc2c(-c3ccncc3)c(-c3ccc(F)cc3)nn12.Cl [GW461487] | 0 | 0 | 0 | 0 | 0 | 0 | 0 | 36 | 0 | 0 | 25 | 0 | 12 | 8 | 0 | 0 | 0 | 0 | 90 | 17 |
| COC(=O)Nc1nc2cc(Oc3ccc(NC(=O)Nc4cc(C(F)(F)F)ccc4Cl)cc3)ccc2[nH]1.Cl [GW697465] | 12 | 6 | 66 | 37 | 10 | 20 | 0 | 50 | 0 | 89 | 86 | 0 | 14 | 81 | 0 | 0 | 0 | 41 | 97.9 | 34 |
| Cn1ccc2ncnc(Oc3ccc(NC(=O)Nc4cc(C(C)(C)C)on4)c(Cl)c3)c21 | 4 | 26 | 100 | 12 | 2 | 0 | 2 | 2 | 0 | 55 | 90.9 | 6 | 48 | 26 | 17 | 32 | 0 | 7 | 63 | 0 |
| CC(C)c1nc(-c2cccc(NS(=O)(=O)c3ccccc3)c2)c(-c2ccnc(Nc3ccc4c(c3)CN(C)CC4)n2)s1 [GSK1649598] | 24 | 92.7 | 0 | 99.3 | 99.6 | 65 | 44 | 93.7 | 87 | 78 | 0 | 60 | 0 | 100 | 37 | 99 | 5 | 24 | 84 | 30 |
